From PubChem BioAssay (NCI)
About 79,000 compounds went through this panel and 15% of them were active in at least one assay; those are over-represented in the sample as a whole. The source made the active and inactive calls. No stated cut-off is given here; in the data, active means growth inhibition above about 70%; inactive means the rest.

Assay: NCI Yeast Anticancer Drug Screen. Data for the sgs1 strain (AID 173);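 further: 0% = growth of vehicle-only control cultures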
Conditions: S. cerevisiae sgs1 mutant, hits give high values
Protocol: Growth inhibition of yeast strains with defined genetic alterations is measured as a screen for potential anti-cancer activity. Selected strains with alterations in DNA damage repair or cell cycle control were exposed to compounds and growth inhibition was measured relative to vehicle treated controls. The strain used in this assay is sgs1

Measured: growth inhibition

CC(=O)/C=C/c1cc([N+](=O)[O-])ccc1O
active: at 33.0 µM 94% | at 100.0 µM 98%
inactive: at 1.2 µM -28% | at 3.7 µM -24% | at 11.0 µM 9%

CCCCCCCC/C=C\CCCCCCCCN
inactive: at 1.2 µM -3% | at 3.7 µM -11% | at 11.0 µM -15%
active: at 33.0 µM 97% | at 100.0 µM 96%

CCCCCCC=C(C(=O)OCC)C(=O)OCC
inactive: at 1.2 µM -1% | at 3.7 µM -1% | at 11.0 µM 1% | at 33.0 µM 5% | at 100.0 µM 30%

CC12CCC(CC(=O)/C1=C(/Br)I)C2(C)C (stereo not given)
inactive: at 1.2 µM -2% | at 3.7 µM -1% | at 11.0 µM 1% | at 33.0 µM 21% | at 100.0 µM 1%

CC(=O)NC(c1nc2cc(C)c(C)cc2[nH]1)c1nc2cc(C)c(C)cc2[nH]1
active: at 100.0 µM 73%
inactive: at 1.2 µM -4% | at 3.7 µM -2% | at 11.0 µM -1% | at 33.0 µM 36%

O=C(NNc1ccccc1)C(CCCCNS(=O)(=O)Cc1ccccc1)NS(=O)(=O)Cc1ccccc1 (stereo not given)
inactive: at 1.2 µM 2% | at 3.7 µM 7% | at 11.0 µM 25% | at 33.0 µM 42% | at 100.0 µM 68%

CN(C)CCNC(=Cc1ccc2ccccc2[n+]1C)NCCN(C)C
inactive: at 1.2 µM 0% | at 3.7 µM 0% | at 11.0 µM 0% | at 33.0 µM 0% | at 100.0 µM 1%

OC(Cc1cccc2ccccc12)CN1CCC(c2ccccc2)CC1 (stereo not given)
active: at 33.0 µM 83% | at 100.0 µM 97%
inactive: at 1.2 µM 60% | at 3.7 µM 59% | at 11.0 µM 67%
